From the supplement of paper PMC6555819

Tests used:
Test in all cases: PBM binding z-score (relative to random genomic background probes); higher = stronger binding; sequences stand for … in GC…GCGATTGACAGCGTAGAATGAAGG
[1] = tested on: FXR:RXRa (NR concentration 270 nM, RXRa partner concentration 90 nM)
How it was run: (§1)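 Regression normalization was applied to scanned fluorescence from custom Agilent 4×180K protein-binding microarrays. Before scanning, arrays were incubated 1 h with ligand-free nuclear receptor dimers, and binding was detected with antibodies against each partner (one per run). Binding z-scores use the random background probes as reference.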

[2] = tested on: LXRa:RXRa (NR concentration 270 nM, RXRa partner concentration 90 nM)
How it was run: as §1

[3] = tested on: LXRa homodimer (NR concentration 270 nM)
How it was run: as §1

[4] = tested on: LXRb:RXRa (NR concentration 270 nM, RXRa partner concentration 90 nM)
How it was run: as §1

[5] = tested on: LXRb homodimer (NR concentration 270 nM)
How it was run: as §1

[6] = tested on: PPARa:RXRa (NR concentration 270 nM, RXRa partner concentration 90 nM)
How it was run: as §1

[7] = tested on: PPARg:RXRa (NR concentration 180 nM, RXRa partner concentration 90 nM)
How it was run: as §1

[8] = tested on: PPARg:RXRa 270nM:90nM, anti-RXR (NR concentration 270 nM, RXRa partner concentration 90 nM)
How it was run: as §1

[9] = tested on: PPARg:RXRa 30nM:10nM, anti-RXR (NR concentration 30 nM, RXRa partner concentration 10 nM)
How it was run: as §1

[10] = tested on: PPARg:RXRa 90nM:30nM, anti-RXR (NR concentration 90 nM, RXRa partner concentration 30 nM)
How it was run: as §1

[11] = tested on: PPARg:RXRa DBDmut IVT, anti-RXR (DBD mutation: RXRa K156A/R161A, NR concentration 270 nM, RXRa partner concentration 90 nM)
How it was run: as §1

[12] = tested on: PPARg:RXRa IVT, anti-PPARg (NR concentration 270 nM, RXRa partner concentration 90 nM)
How it was run: as §1

[13] = tested on: PPARg DBDmut:RXRa IVT, anti-PPARg (DBD mutation: PPARg1 K132A/R137A, NR concentration 270 nM, RXRa partner concentration 90 nM)
How it was run: as §1

[14] = tested on: PPARg DBDmut IVT, anti-PPARg (DBD mutation: PPARg1 K132A/R137A, NR concentration 270 nM)
How it was run: as §1

[15] = tested on: PPARg homodimer (NR concentration 180 nM)
How it was run: as §1

[16] = tested on: PXR:RXRa (NR concentration 270 nM, RXRa partner concentration 90 nM)
How it was run: as §1

[17] = tested on: PXR homodimer (NR concentration 270 nM)
How it was run: as §1

[18] = tested on: RARa:RXR (NR concentration 270 nM, RXRa partner concentration 90 nM)
How it was run: as §1

[19] = tested on: RARa homodimer (NR concentration 270 nM)
How it was run: as §1

[20] = tested on: RARb:RXRa (NR concentration 270 nM, RXRa partner concentration 90 nM)
How it was run: as §1

Sequence	PBM binding z-score [1]	PBM binding z-score [2]	PBM binding z-score [3]	PBM binding z-score [4]	PBM binding z-score [5]	PBM binding z-score [6]	PBM binding z-score [7]	PBM binding z-score [8]	PBM binding z-score [9]	PBM binding z-score [10]	PBM binding z-score [11]	PBM binding z-score [12]	PBM binding z-score [13]	PBM binding z-score [14]	PBM binding z-score [15]	PBM binding z-score [16]	PBM binding z-score [17]	PBM binding z-score [18]	PBM binding z-score [19]	PBM binding z-score [20]
ACAGACTGGTGATGAAGGTAACTCAGGCTATCAT	-0.533	-0.452	-0.433	-0.663	-0.582	-0.594	0.512	0.104	-0.179	-0.158	-0.615	-0.401	0.194	-0.143	-0.6	-0.651	-0.0629	-0.424	0.115	-0.396
CGAACTAGGTCATCCAGGACGGTGAATACATTGA	4.05	2.29	0.0785	1.64	-0.427	4.85	7.27	6.3	3.61	5.41	7.81	8.21	2.02	0.711	0.484	1.5	0.391	2.02	0.0502	3.78
CGAACTAGGTCATTGATAGGACAGTGAATAGTAA	3.4	2.63	0.471	1.82	-0.194	4.38	7.14	5.99	3.25	5.56	7.92	8.26	4.2	1.01	1.71	1.43	0.351	1.93	0.346	3.4
TCTTGTAGATGAAGCAGGTTAAGAAAGCCTGAGT	0.563	-0.122	-0.489	0.276	-0.649	0.511	-0.527	0.925	2.72	1.69	1.86	0.0295	0.394	-0.11	0.107	0.195	0.164	0.228	-0.232	-0.0996
CGAACGAGGGCATGAGTTGATAGCCAATGCCGAT	0.587	0.378	-0.567	-0.0834	-0.821	1.33	1.39	1.49	0.255	0.727	3.14	2.29	0.281	-0.251	0.292	0.342	-0.25	0.497	-0.133	2.01
TCATATTGGTAAATGCTAGGTGAAAGTCCGATCT	0.86	0.817	0.679	0.796	0.681	0.861	0.033	1.9	3.55	2.76	2.35	0.751	1.11	1.6	1.32	0.588	0.616	0.882	1.3	0.404
GCTGCTAGGTGAACTGATGGTCAGCTAAAGCTCG	-0.0942	-0.291	-0.843	-0.328	-1.56	1.27	0.329	0.967	-0.226	0.635	3.85	2.6	-0.641	-1.06	-0.326	-0.0218	-0.684	0.388	-1.4	0.944
ATCGAAAGGTCGAAGATGAGTATACCCACCCGAA	3.83	3.21	0.43	2.41	0.732	4	2.52	2.37	1.04	1.8	-0.341	1.22	0.714	0.471	1.15	1.97	0.241	2.66	0.939	3.69
TCATATAGGTAAATGCTATGTGAAAGTCCGATCT	0.801	0.648	0.000605	0.522	-0.0167	1.13	1	2.16	3.62	3.03	3.59	2.05	1.25	1.39	0.542	0.621	-0.0684	0.813	1.29	0.304
TCTAGTTGGTCACGAAGGTCACACACGACGGGTA	2.82	3.04	1.75	3.17	0.769	3.71	3.45	4.6	3.66	4.25	2.83	4.36	1.5	1.16	3.64	3.95	1.05	4.14	2	4.01
ATATGTAGGTTACATCAGGGTCATTCAGGCTATG	3.26	4.84	2.29	3.97	0.66	5.17	6.84	5.54	3.17	4.87	7.19	7.69	2.46	2.26	2.46	4.24	2.65	4.06	1.01	2.77
AGAATGAGGTTGCCAAAGATCAGGGAAACGCTTG	0.0162	0.364	-0.555	0.0727	-0.656	0.857	0.786	0.932	0.289	0.435	-0.0771	-0.145	-0.469	-0.747	-0.291	0.0324	-0.465	0.398	-0.509	0.286
AGTCAAAGTTCATCTCGGTAACGTAAGATATGCT	6.81	6.1	5.38	3.79	1.92	4.76	6.02	6.19	3.18	5.22	0.386	2.85	1.54	1.05	2.38	4.97	4.44	3.65	1.33	5.06
CCTACTGTGCCATCAGGTCATTGATATCAACGTT	2.23	2.1	2.57	2.75	1.14	2.82	2.29	3.15	1.39	2.7	4.55	4.14	2.09	1.29	2.2	2.45	1.76	2.79	2.21	2.25
TATACAGGGTCAAAGGCCAGAGGACGAATGTCGA	7.18	6.58	2.34	4.72	2.59	5.98	8.38	7.61	5.3	7.21	1.96	4.98	2.24	2.72	3.14	4.5	0.565	5.97	0.998	4.43
